In ChEMBL document CHEMBL3433997, “St. Jude Leishmania screening dataset” (2016):
“And” between values parts separate entries of the source, which are not always exact repeats. Identical values can stand only once.

Key:
Format in all cases: functional
[1] = biological target: Solute carrier family 2, facilitated glucose transporter member 1 (Homo sapiens) (UniProt P11166); assay: ST_JUDE_LEISH: Cytotoxicity at 2uM final concentration against transgenic Leishmania Mexicana promastigotes LmGLUT1 that are glucose transport deficient and complemented with the human glucose transporter GLUT1. Activity is measured by DNA content using SYBR green in vitro
Sequence of Solute carrier family 2, facilitated glucose transporter member 1 (Homo sapiens) (P11166 whole entry): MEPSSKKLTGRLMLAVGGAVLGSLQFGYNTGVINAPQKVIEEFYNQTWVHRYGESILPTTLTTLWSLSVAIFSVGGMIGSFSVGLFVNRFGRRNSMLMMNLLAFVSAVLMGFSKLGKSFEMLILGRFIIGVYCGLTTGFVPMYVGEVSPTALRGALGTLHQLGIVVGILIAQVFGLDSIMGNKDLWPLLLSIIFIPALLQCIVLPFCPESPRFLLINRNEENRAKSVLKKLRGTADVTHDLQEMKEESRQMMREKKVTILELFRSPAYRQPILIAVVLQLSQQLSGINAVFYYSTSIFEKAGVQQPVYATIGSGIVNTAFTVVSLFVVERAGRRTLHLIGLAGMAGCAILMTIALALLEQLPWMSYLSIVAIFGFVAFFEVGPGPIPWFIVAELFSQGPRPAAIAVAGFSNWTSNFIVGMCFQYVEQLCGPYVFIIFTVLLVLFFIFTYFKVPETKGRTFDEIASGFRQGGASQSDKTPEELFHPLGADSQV

[2] = biological target: Hexose transporter 1 (Plasmodium falciparum) (UniProt O97467); assay: ST_JUDE_LEISH: Cytotoxicity at 2uM final concentration against transgenic Leishmania Mexicana promastigotes LmPfHT that are glucose transport deficient and complemented with the Plasmodium falciparum hexose transporter. Activity is measured by DNA content using SYBR green in vitro
[3] = biological target: Glucose transporter (Leishmania mexicana) (UniProt O61059); assay: ST_JUDE_LEISH: Cytotoxicity at 2uM final concentration against transgenic Leishmania Mexicana promastigotes LmGT2 that are glucose transport deficient and complemented with the L. Mexicana glucose transporter 2. Activity is measured by DNA content using SYBR green in vitro

Compound: COc1ccc2nccc(N3CCC(SCCNCc4ccc5c(n4)NC(=O)CS5)C3)c2n1 (stereo not drawn)
- inhibition [1]: -1.38%
- inhibition [2]: -0.72%
- inhibition [3]: 0.51%

Compound: O=C(Nc1cccc(F)c1)NC1CCN(c2ccnc3cc(Cl)ccc23)C1 (stereo not drawn)
- inhibition [1]: 2.72%
- inhibition [2]: 2.74%
- inhibition [3]: 4.22%

Compound: COc1ccc2ncc(F)c(C(O)CN3CCC(NCc4ccc5c(n4)NC(=O)CO5)CC3)c2c1 (stereo not drawn)
- inhibition [1]: -0.67% and 5.77%
- inhibition [2]: 2.57% and 4.56%
- inhibition [3]: -3.55% and 1.93%

Compound: O=C(NCCCN(Cc1ccc(F)cc1)c1ccccn1)C(c1cc2ccccc2o1)N1CCN(C(c2ccccc2)c2ccccc2)CC1 (stereo not drawn)
- inhibition [1]: 3.35%
- inhibition [2]: 3.69%
- inhibition [3]: 1.89%

Compound: CNC(=O)c1ccc(/C=C/C(=O)N2CCc3ccc(-c4ccccc4)cc3C2c2cccc(C(F)(F)F)c2)cc1 (stereo not drawn)
- inhibition [1]: 2.29%
- inhibition [2]: -0.01%
- inhibition [3]: 0.99%

Compound: CCN(CC)CCN(Cc1ccc(-c2ccc(C(F)(F)F)cc2)cc1)C(=O)Cn1c(CCc2ccc(F)c(F)c2F)nc(=O)c2ccccc21
- inhibition [1]: 8.82%
- inhibition [2]: 7.31%
- inhibition [3]: 10.2%

Compound: CN1CCN(c2cc(-c3ccncc3)nc(-c3cccnc3)n2)CC1
- inhibition [1]: 5.17%
- inhibition [2]: 3.27%
- inhibition [3]: 3%

Compound: CCN1CCC(N(Cc2ccc(-c3ccc(C(F)(F)F)cc3)o2)C(=O)Cn2c(CCc3cccc(F)c3F)nc(=O)c3ccccc32)CC1
- inhibition [1]: 11.3%
- inhibition [2]: 10.6%
- inhibition [3]: 11.7%

Compound: COc1ccc(-c2ccc(NC(=O)c3ccc(Cl)cc3)cc2)cc1CN1CCNCC1
- inhibition [1]: 1.97%
- inhibition [2]: 2.41%
- inhibition [3]: 2%

Compound: NCC(=O)Nc1cccc(Nc2nccc(-c3c(-c4cccc(NC(=O)c5ccccc5)c4)nn4ccccc34)n2)c1
- inhibition [1]: 3.36%
- inhibition [2]: 7.49%
- inhibition [3]: 1.14%

Compound: c1ccc(CCNCc2ccc(-c3cccc(CNc4ccc5ncccc5c4)c3)cc2)cc1
- inhibition [1]: 14.6%
- inhibition [2]: 11.7%
- inhibition [3]: 11.3%

Compound: Cc1cccc2nc(-c3cccc(-c4ccc(NC(=O)Nc5cccc(C#N)c5)cc4)c3)[nH]c12
- inhibition [1]: 2.14%
- inhibition [2]: 2.03%
- inhibition [3]: -1.2%

Compound: CSc1nc2cc3c(cc2n1C(=O)c1ccc(C)cc1)OCCO3
- inhibition [1]: 6.31%
- inhibition [2]: 4.48%
- inhibition [3]: 2.89%

Compound: CCNc1cc(C(=O)N[C@@H](Cc2ccccc2)[C@H](O)CNCCC(C)c2ccccc2)cc(N2CCCC2=O)c1 (stereo partly drawn)
- inhibition [1]: 4.77%
- inhibition [2]: 5.96%
- inhibition [3]: 1.33%

Compound: COc1c(C2CCN(CCCCNC(=O)c3ccc(-c4ccc(C#N)cc4)c(O)c3)CC2)ccc2c1CCCC2
- inhibition [1]: -0.29%
- inhibition [2]: -0.43%
- inhibition [3]: 0.55%

Compound: Cc1ccccc1N1CCN(c2ccc(C(=O)NC3CC3)cn2)CC1
- inhibition [1]: 10.9%
- inhibition [2]: 8.46%
- inhibition [3]: 4.25%

Compound: c1cncc(NCc2ccc(-c3cc4ccncc4cc3OC3CCNCC3)s2)c1
- inhibition [1]: 4.74%
- inhibition [2]: 5.2%
- inhibition [3]: 4.54%

Compound: COc1ccc(C=C2SC(=O)N=C2Nc2ccccc2)c(OC)c1
- inhibition [1]: 6.71%
- inhibition [2]: 5.61%
- inhibition [3]: 2.58%

Compound: CC(C)c1ccc(S(=O)(=O)Nc2cccc(CCN3CCC(N4CCCCC4)CC3)c2)cc1
- inhibition [1]: 38%
- inhibition [2]: 4.08%
- inhibition [3]: 1.03%

Compound: COc1cc(Cc2cnc(N)nc2N)ccc1OCc1cccc(Oc2ccccc2)c1
- inhibition [1]: 2.15%
- inhibition [2]: 1.48%
- inhibition [3]: 0.19%

Compound: CCn1ccc2c(N3CCCS3(=O)=O)cc(C(=O)N[C@@H](Cc3ccccc3)[C@H](O)CNC(C)(C)c3cccc(OC)c3)cc21
- inhibition [1]: 0.43%
- inhibition [2]: 2.4%
- inhibition [3]: 1.49%

Compound: N#Cc1cccc(COC(=O)C2=C(COc3ccccc3Cl)NC(=O)NC2c2c[nH]c3cnccc23)c1 (stereo not drawn)
- inhibition [1]: 9.04%
- inhibition [2]: 6.63%
- inhibition [3]: 6.83%

Compound: CC(=O)Nc1cccc(Nc2nccc(Nc3ccc(Oc4ccccc4)cc3)n2)c1
- inhibition [1]: 1.64%
- inhibition [2]: 2.76%
- inhibition [3]: -0.82%

Compound: O=C(Nc1ccc(-c2nc3ccccc3[nH]2)cc1)C1CCN(Cc2ccc(F)cc2)CC1
- inhibition [1]: 41.4%
- inhibition [2]: 44.9%
- inhibition [3]: 30.5%

Compound: COc1ccc2ncc(F)c([C@@H](O)CN3CCC(NCc4cc5c(cn4)OCCO5)CC3)c2c1
- inhibition [1]: 2.51%
- inhibition [2]: 2.79%
- inhibition [3]: 3.93%

Compound: Cn1c(=O)c(-c2c(Cl)cccc2Cl)cc2cnc(Nc3ccc(N4CCOCC4)cc3)nc21
- inhibition [1]: 34.6%
- inhibition [2]: 41%
- inhibition [3]: 11.6%

Compound: COc1ccc2nc3cc(Cl)ccc3c(Nc3ccc(Oc4ccc(Nc5c6ccc(Cl)cc6nc6ccc(OC)cc56)cc4)cc3)c2c1
- inhibition [1]: 1.15%
- inhibition [2]: 1.19%
- inhibition [3]: 1.3%

Compound: Cc1cccc2nc(-c3ccc(-c4ccc(NC(=O)Nc5cccc(C#N)c5)cc4)cc3)[nH]c12
- inhibition [1]: 9.74%
- inhibition [2]: 6.91%
- inhibition [3]: 7.39%

Compound: CCC1N=C(N)N=C(N)N1OCc1ccc(Cl)c(Cl)c1 (stereo not drawn)
- inhibition [1]: -0.58%
- inhibition [2]: 0.09%
- inhibition [3]: -0.8%

Compound: COc1cc(-c2cc3cc(Cl)c(Cl)cc3[nH]2)ccc1C(=O)NC1CCN(Cc2ccccc2)CC1
- inhibition [1]: 4.58%
- inhibition [2]: 2.67%
- inhibition [3]: 3.54%

Compound: CN(C)c1ccc(CN2CCC(NC(=O)c3ccc(-c4cccc(Cl)c4)s3)CC2)cc1
- inhibition [1]: 0.72%
- inhibition [2]: -1%
- inhibition [3]: 0.31%
